The record followed here is paper PMC12670160, “A drug-repurposing screen of FDA- and EMA-approved drugs identifies two NF-κB inhibitors active against eumycetoma” (Journal of Antimicrobial Chemotherapy, 2025).

Structures can show the parent of a compound that is named as a salt. Among all 5,300 compounds or so, about 130 (2.5%) showed an effect of 50% or more. For the sample, strong results were picked, then their nearest neighbours and some compounds at random.

This assay has as its system M. mycetomatis strain mm55. The settings on record: primary screen, metabolic activity vs growth control; 96 h, 2 µM; inhibitor.
Consider `Cc1cc(-c2ccc(/N=N/c3ccc4c(S(=O)(=O)O)cc(S(=O)(=O)O)c(N)c4c3O)c(C)c2)ccc1/N=N/c1ccc2c(S(=O)(=O)O)cc(S(=O)(=O)O)c(N)c2c1O` [ONC0003296, evans blue], for which the “% viability” value is listed as 49.05%.

Take `N[C@@H](CC(=O)N1CCn2c(nnc2C(F)(F)F)C1)Cc1n[nH]c2c(F)c(F)ccc12` [ONC0001660, pk44 phosphate]: the “% viability” value was found to be 33.36%.

For `CC(=O)OC[C@H](N)C(=O)O.Cl` [ONC0000420, oacetyllserine hcl], the “% viability” value amounted to 77.43%.

In the case of `CC[C@H](NC(C)C)[C@H](O)c1ccc(O)c2[nH]c(=O)ccc12` (racemic) [ONC0000846, procaterol], the “% viability” value was determined as 72.96%.

Take `O[C@H]([C@H](O)[C@@H]1CO1)[C@H]1CO1` [ONC0001201, val083]: the “% viability” value is listed as 107%.

Regarding `C[C@@H](c1nc(-c2ccc(C#N)cc2)cs1)[C@](O)(Cn1cncn1)c1ccc(F)cc1F` [Ravuconazole], the “% viability” value is 0.9972%.

As for `Cc1cccc(NC(=O)N[C@@H]2N=C(c3ccccc3)c3ccccc3N(CC(=O)c3ccccc3C)C2=O)c1` [ONC0005568, ym022], the “% viability” value was determined as 88.21%.

Turning to `COc1cc(CC2NCCc3cc(O)c(O)cc32)cc(OC)c1OC` (stereo not drawn) [ONC0002165, trimethoquinol], the “% viability” value is 66.75%.

Consider `N[C@@H](CN1C=CC(=O)C(=O)C1)C(=O)O` [ONC0002117, lmimosine], for which the “% viability” value amounted to 76.12%.

In the case of `CCNC(=O)c1[nH]nc(-c2cc(Cl)c(O)cc2O)c1-c1ccc(OC)cc1` [ONC0005116, ver49009], the “% viability” value was 88.78%.

In the case of `C=CC1=C(C)c2cc3[nH]c(cc4nc(cc5[nH]c(cc1n2)c(C)c5CCC(=O)O)C(CCC(=O)OC)=C4C)[C@@]1(C)C3=CC=C(C(=O)OC)[C@H]1C(=O)OC` [ONC0001491, verteporfin], the “% viability” value turned out to be 55.47%.

On to `Cc1ccc(-c2ncccn2)c(C(=O)N2C[C@H](COc3ccc(F)cn3)CC[C@H]2C)c1` [ONC0005570, filorexant], for which the “% viability” value is 73.84%.

With `CS(=O)(=O)c1ccc(-c2cn3ccccc3n2)cc1` [ONC0002352, zolimidine], the “% viability” value is recorded as 42.05%.

As for `COc1cc2c(Nc3ccc(NC(=O)c4ccccc4)cc3)ncnc2cc1OCCCN1CCOCC1` [ONC0003607, zm447439], the “% viability” value is 145.2%.

Consider `Cn1cnc(=N)c2nc[nH]c21` [ONC0004721, 3methyladenine 3ma], for which the “% viability” value amounted to 115.8%.

For `NC(C(=O)O)c1ccc(C(=O)O)c(O)c1` (stereo not drawn) [ONC0002596, 4carboxy3hydroxyphenylglyciners], the “% viability” value is on record as 58.45%.

Consider `c1ccc2c(Cc3c[nH]c4ccccc34)c[nH]c2c1` [ONC0003447, diindolylmethane], for which the “% viability” value turned out to be 68.22%.

Regarding `CO[C@H]1C[C@H](O[C@H]2CC[C@@]3(C)[C@H](CC[C@@H]4[C@@H]3CC[C@]3(C)[C@@H](C5=CC(=O)OC5)[C@@H](OC(C)=O)C[C@]43O)C2)O[C@@H](C)[C@@H]1O` [ONC0000896, oleandrin], the “% viability” value is 70.17%.

On to `CC1(C)[C@@H]2C[C@@H](O)[C@@](C)(O)[C@H]1C2` [ONC0002949, 266trimethylbicyclo311heptane23diol], for which the “% viability” value turned out to be 64.26%.
